# Laboratory results: ChEMBL document CHEMBL1201862, “PubChem BioAssay data set” (2004)
# In all, about 53,000 sequences went through this assay and about 3,200 (6%) were called active. No stated cut-off is given here; in the data, active = GI50 up to about 1.1 µM and inactive = higher. The entries come from a sample that favours actives as a whole. Measured potencies and affinities stand elsewhere.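 Cells were grown in 96-well plates and exposed to each compound for 48 hours at five concentrations; endpoints were interpolated linearly between bracketing concentrations, or set to the highest concentration if not reached. GI50: concentration for 50% inhibition of growth.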
# Test system: HCC 2998
# Assay: NCI tumour cell line growth inhibition, 48 h
row,Substance,GI50 [µM]
1,"CISPLATIN, CHEMBL11359",5.4
2,"[Bis(aminomethyl)tetramethylenesilane]dichloropaltinum(II), CHEMBL2146205",25.4
3,"[Bis(aminomethyl)dimethylsilane]tetrachloroplatinum(IV), CHEMBL2146190",6.78
4,"[Bis(aminomethyl)tetramethylenesilane]tetrachloropaltinum(IV), CHEMBL2146189",0.682
5,"[Bis(aminomethyl)pentamethylenesilane]tetrachloropaltinum(IV), CHEMBL2146204",0.313
6,"[Bis(aminomethyl)dimethylsilane]dichloroplatinum (II), CHEMBL2146201",10
7,"[Bis(aminomethyl)ethylmethylsilane]tetrachloroplatinum(IV), CHEMBL2146192",2.38
8,"mu-(1,7-nanodiamine-N,N')bis-(cis-aminedichloroplatimum (II)), CHEMBL2146215",24
9,"[Bis(aminomethyl)pentamethylenesilane]dichloropaltinum(II), CHEMBL2146202",3.52
